In all, about 310,000 compounds went through this assay and about 1,000 (0.32%) were called active. How the calls were made is not given here. Only a sample is shown. Entries with a potency or affinity are not part of this list.

The nature of the assay: PhoP regulon inhibitors, Salmonella typhi PhoP promoter GFP reporter, confirmatory (AID 1850).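 Further: 0% = induced wells with vehicle and 100% = uninduced wells.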 As to conditions: fluorescence, 4 h, at 50 µM, stronger effect = higher value.
With `CCOC(=O)c1ccc(NC(=S)NCc2ccccc2)cc1`, the inhibition was 4.39% (inactive). For `Cc1ccc(S(=O)(=O)N2CCN(S(=O)(=O)c3cccs3)CC2)cc1`, the inhibition was -0.13% (inactive).

Turning to `CCOc1ccc(NC(=O)CSc2nnc(-c3ccncc3)n2CC2CCCO2)cc1` (configuration not stated), the inhibition is -0.03% (inactive).

Regarding `CCNC(=O)NCCNC(=O)c1cc(OCC(F)(F)F)ccc1OCC(F)(F)F`, the inhibition is 1.77% (inactive). As to `O=C(c1ccc(-n2cncn2)c([N+](=O)[O-])c1)N1CCN(S(=O)(=O)c2ccc(F)c(F)c2)CC1`, the inhibition was 9.27% (inactive).

As to `C=C(C)CNC(=S)NNC(=O)c1ccc(Br)cc1`, the inhibition is -8.67% (inactive). For `O=C(NNC(=S)NC(=O)c1ccc(Br)cc1)c1ccc([N+](=O)[O-])cc1` the value was 0.22% (inactive); for `CCC(=O)NC(=S)NNC(=O)c1ccc(OC)cc1`, 18.2% (inactive).

For `CCCOc1ccc(C(=O)NNC(=S)NC(=O)c2ccccc2)cc1`, the inhibition is 2.22% (inactive). Under `CCCCC(=O)NC(=S)NNC(=O)c1ccc(OC)cc1` stands -8.34% (inactive); under `CCCOc1ccc(C(=O)NNC(=S)NC(=O)c2cccs2)cc1`, 19.7% (inactive); under `Cc1ccc(C(=O)NNC(=S)NC(=O)c2ccco2)cc1`, -11.8% (inactive). For `COc1ccc(C(=O)NNC(=S)NC(=O)c2ccco2)cc1` the value was 5.07% (inactive); for `O=C(Nc1nc(-c2ccccc2Cl)cs1)c1cccnc1`, 3.73% (inactive).

Regarding `CC(C)(C)c1cc(OC(=O)c2ccccc2F)ccc1O`, the inhibition was -1% (inactive). Under `CC(=O)NC(=S)Nc1cc(C(F)(F)F)ccc1N1CCOCC1` stands -8.24% (inactive). Consider `CCC1(C)SC(NC(C)=O)=NN1C(C)=O` (configuration not stated), for which the inhibition is -7.92% (inactive).

On to `Cc1cc(=O)[nH]c(N/N=C/c2cccc(Br)c2)n1`, for which the inhibition is 5.33% (inactive).

As for `Cc1onc(-c2ccccc2)c1C(=O)OCC(=O)N(CC(C)C)c1c(N)n(Cc2ccccc2)c(=O)[nH]c1=O`, the inhibition was 0.02% (inactive). As to `Cc1ccsc1C1CC(=O)Nc2ccccc2S1` (configuration not stated), the inhibition was 3.75% (inactive). For `CCN(CC(=O)NCc1ccc(Cl)cc1)C(=O)CCc1ccccc1` the value was 8.65% (inactive). As to `c1ccc(CN2CCN(C(c3ccccc3)c3nnnn3Cc3ccccc3)CC2)cc1` (configuration not stated), the inhibition was -8.11% (inactive). For `COc1cc(N)c(Cl)cc1C(=O)OCC(=O)N1CCCC1` the value was -3.7% (inactive). For `CCC(=O)NC(=S)NNC(=O)c1ccc(O)cc1` the value was -2.12% (inactive); for `C=CCNC(=S)NNC(=O)c1ccc(OCCC)cc1`, 0.33% (inactive). Under `CSc1ncccc1C(=O)N1CCCC(C(=O)c2ccc3ccccc3c2)C1` (configuration not stated) stands 0.25% (inactive); under `Cc1cc(C(C)(C)C)ccc1OCCOCCN1CCCC1`, -9.74% (inactive); under `Cc1cc(C(C)(C)C)ccc1OCCN(C)C`, -2.78% (inactive).

Consider `CC(C)(C)c1ccc(OCCNCc2ccccc2)cc1`, for which the inhibition is 3.96% (inactive). Under `C[N+](C)(CCOc1ccccc1)Cc1ccccc1` (tested in a mixture with another compound) stands -4.3% (inactive); under `N/C(=N/[N+](=O)[O-])N1CCN(C(=O)c2ccc(Cl)cc2)CC1`, 9.05% (inactive); under `O=C(NC1CCS(=O)(=O)C1)c1ccc(-c2ccc(Br)cc2)o1` (configuration not stated), -6.5% (inactive). Take `O=C(NCCc1ccccc1Cl)c1ccc2nc3ccccc3c(=O)n2c1`: the inhibition was -1.95% (inactive).

With `O=[N+]([O-])c1ccc(Sc2cccc3cccnc23)cc1`, the inhibition was -0.7% (inactive). Take `CCOC(=O)COc1cc([N+](=O)[O-])cc2cccnc12`: the inhibition was 1.87% (inactive).

Regarding `CC(C)N=C(N)N=C(N)Nc1ccc(Cl)cc1`, the inhibition was 28.9% (inactive). Under `NC(N)=NC(=S)Nc1ccc(Cl)cc1` stands 18.1% (inactive); under `COc1ccc(C(=O)N/C(=C\c2ccco2)C(=O)NC2CCS(=O)(=O)C2)cc1` (configuration not stated), -6.19% (inactive); under `O=C(Nc1nnc(C2=COCCO2)o1)c1cccc(C(F)(F)F)c1`, -4.95% (inactive). As for `COc1cccc(C(=O)Nc2nnc(-c3cccs3)o2)c1`, the inhibition is 17.3% (inactive). Under `O=C(Nc1nnc(-c2cccs2)s1)c1cccc(F)c1` stands -2.5% (inactive); under `N#Cc1ccc(C(=O)Nc2nnc(-c3cccs3)o2)cc1`, 21.1% (inactive); under `O=C(Nc1nnc(-c2cccs2)o1)c1ccco1`, 9.01% (inactive). For `CN(C)S(=O)(=O)c1ccc(C(=O)Nc2nnc(-c3cccs3)o2)cc1` the value was -4% (inactive); for `Cc1cc(C(=O)COC(=O)c2nc3nccc(C)n3n2)c(C)n1CC1CCCO1` (configuration not stated), -1.82% (inactive); for `COCCn1c(CCC(=O)O)ccc1-c1cccs1`, 3.14% (inactive). Under `O=C(O)c1ccccc1-n1c(-c2ccccc2)cc2c1CCCC2=O` stands -1.82% (inactive); under `CC(C)CC1Nc2ccc(C(=O)NCc3ccc4c(c3)OCO4)cc2NC1=O` (configuration not stated), 1.92% (inactive). For `Cc1nccn1Cc1ccccc1`, the inhibition was 9.82% (inactive). Under `COc1ccc(Cl)cc1NC(=S)NCCc1ccc(S(N)(=O)=O)cc1` stands 1.57% (inactive); under `CN(Cc1ccccc1)C(=O)c1cccnc1`, -2.03% (inactive).

As for `CCOC(=O)c1ccc(NC(=O)c2cn(-c3ccccc3)nc2-c2ccncc2)cc1`, the inhibition was 3.68% (inactive).

Regarding `CN(C)[C@@H]1C(=O)C(C(=O)NCN2CCCC2)=C(O)[C@@]2(O)C(=O)C3=C(O)c4c(O)cccc4[C@@](C)(O)C3CC12` (some centres not stated), the inhibition is -8.43% (inactive).

Consider `CN(C)[C@@H]1C(=O)C(C(N)=O)=C(O)[C@@]2(O)C(=O)C3=C(O)c4c(O)cccc4[C@@](C)(O)[C@H]3[C@H](O)[C@@H]12`, for which the inhibition was 5.02% (inactive). For `CN(C)[C@@H]1C(=O)C(C(N)=O)=C(O)[C@@]2(O)C(=O)C3=C(O)c4c(O)ccc(Cl)c4[C@@](C)(O)[C@H]3C[C@@H]12`, the inhibition was 4.13% (inactive). For `CN(C)[C@@H]1C(=O)C(C(N)=O)=C(O)[C@@]2(O)C(=O)C3=C(O)c4c(O)cccc4[C@@](C)(O)[C@H]3C[C@@H]12`, the inhibition is -2.82% (inactive). For `COC(=O)C1=C(C)N(Cc2ccco2)C(=O)N[C@H]1c1ccccc1` the value was -5.63% (inactive); for `Cc1cccc(OCc2nnc(SCC(=O)c3ccccc3)o2)c1`, 5.39% (inactive); for `O=C(c1ccc(-n2cncn2)c([N+](=O)[O-])c1)N1CCN(S(=O)(=O)c2c(F)cccc2F)CC1`, -3.76% (inactive). For the molecule `O=C(N/N=C/c1cccc(C(F)(F)F)c1)c1ccccc1O`, the inhibition is 1.04% (inactive). Under `O=C(Nc1ccccc1F)Oc1cccc(OC(=O)Nc2ccccc2F)c1` stands 5.4% (inactive); under `CS(=O)(=O)Nc1ccc(C(=O)Nc2ccc(S(=O)(=O)N3CCCC3)cc2)cc1`, -7.4% (inactive). Under `O=C1Nc2ccc(S(=O)(=O)N3CCCC3)c3cccc1c23` stands -4.45% (inactive). Under `CC(=O)c1ccc(N=Nc2ccc(N(C)C)cc2)cc1` stands 6.87% (inactive). On to `CCN(CC(=O)NCCN1CCOCC1)S(=O)(=O)c1ccc(F)cc1`, for which the inhibition was 5.57% (inactive).

For the molecule `C/C(=N\NC(=O)C(O)c1ccccc1)c1ccc(Cl)s1` (configuration not stated), the inhibition was -5.86% (inactive). As to `CN(C)C(=S)NC(=O)c1cccc(Cl)c1`, the inhibition was -16.5% (inactive). Under `O=C(Nc1ccc(C(=O)O)cc1)/C(=C\C=C\c1ccccc1)NC(=O)c1cccc(Br)c1` stands 9.6% (inactive). Regarding `Cc1cc(C)n(/N=C/c2ccccc2O)c(=O)c1`, the inhibition is -10.2% (inactive). Under `O=[N+]([O-])c1ccc(O)c(/C=N/n2cnnc2)c1` stands 16.7% (inactive). As to `Cc1cc(C)n(/N=C/c2cccc([N+](=O)[O-])c2)c(=O)c1`, the inhibition is -0.547% (inactive).

For `Cc1cc(C)n(/N=C/c2c[nH]c3ccccc23)c(=O)c1`, the inhibition was 2.25% (inactive). For the molecule `C/C1=C\CCC2C(/C=C(\C)CC1)OC(=O)C2CN1CCCCC1` (configuration not stated), the inhibition was 5.15% (inactive).

On to `CCOc1ccccc1NC(=O)C1CCN(S(=O)(=O)c2cccc3cccnc23)CC1`, for which the inhibition is 14.7% (inactive). Under `CCOC(=O)c1nnn(-c2nonc2-n2cccc2)c1CN1CCCCC1` stands -6.4% (inactive); under `Nc1cc(C(=O)O)c(Oc2ccc(Cl)cc2Cl)cc1C(=O)O`, -3.01% (inactive).

For `O=C(O)/C=C/c1ccccc1Oc1ccc(Cl)cc1Cl`, the inhibition is 4.42% (inactive). `COc1cc(C)ccc1NC(=O)c1ccc(S(=O)(=O)N2CCOCC2)cc1`: the inhibition is -3.12% (inactive). For `c1ccc(C(c2ccccc2)N2CCN(Cc3nc(-c4cnccn4)no3)CC2)cc1`, the inhibition is -8.94% (inactive).

Regarding `O=c1c([N+](=O)[O-])c(N2CCCCCC2)c2ccccc2n1-c1ccccc1`, the inhibition is 4.43% (inactive). Regarding `CCn1cc(C(=O)O)c(=O)c2cc(F)c(N3CCN(S(=O)(=O)c4ccc(NC(=O)OC)cc4)CC3)cc21`, the inhibition was 3.45% (inactive). For the molecule `CCn1cc(C(=O)O)c(=O)c2cc(F)c(N3CCN(S(=O)(=O)c4ccc(Br)cc4)CC3)cc21`, the inhibition was 2.97% (inactive). For `CCn1cc(C(=O)O)c(=O)c2cc(F)c(N3CCN(C(=S)NC(=O)c4ccc(OC)cc4)CC3)cc21` the value was -3.45% (inactive). For `O=C(O)c1cc(CN2CCOCC2)oc1-c1ccccc1` the value was 2.28% (inactive); for `Cc1ccc(C(=O)C(C)OC(=O)Cn2cnc3c2c(=O)n(C)c(=O)n3C)cc1` (configuration not stated), 2.25% (inactive). As to `COc1cc(CNc2cccc(C(=O)O)c2)cc(Br)c1OCC(=O)NC(C)(C)C`, the inhibition is -9.24% (inactive).

On to `COC(=O)c1cc(CN2CCN(c3ccccc3C)CC2)ccc1O`, for which the inhibition is -3.53% (inactive). For `Cc1ccc(-c2cc(=O)c3ccccc3[nH]2)cc1` the value was 10.7% (inactive); for `COc1ccc(Cc2nc3ccccc3n2CC(=O)N/N=C/c2ccc(C)cc2O)cc1OC`, -7.1% (inactive); for `C/C(=N\NC(=S)NCc1ccccc1)c1ccc(Cl)s1`, 9% (inactive). For `Cc1cc(C)n(-c2nncn2/N=C/c2ccccc2F)n1` the value was -6.07% (inactive); for `O=C(Nc1ccccc1C(=O)N1CCOCC1)C1CC(=O)N(C2CCCC2)C1` (configuration not stated), -0.19% (inactive).

Usually inhibition stands for the drop in the measured response relative to a control, in per cent.

Values taken from PubChem BioAssay AID1850 (Southern Research Specialized Biocontainment Screening …, 2009).
